RGS16-Gao HTS: RGS16-Galphao interaction regulator (human); O15492+P09471; bead-based flow cytometry RGS16-Galphao binding, fluorescence; actives lie on both sides; binding response (% of control), % at 10 µM; hit rate 0.38% among 220,000; AID 1441;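 further: Galphao activated by GDP with aluminum fluoride before binding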
GSH bead fluor: GSH bead compound fluorescence profile | GSH beads flow cytometry, compound fluorescence 488/530 nm; stronger effect = higher value | fluorescence (KMESF) at 10 µM | hit rate 0.25% among 190,000 | AID 1776; in the data active means fluorescence above about 89;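 further: glutathione beads carrying GST-tagged Bcl family fusion proteins plus one bare bead set; values are compound well signal with DMSO vehicle wells as background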
RGS8-Gao reg: modulates binding of RGS8 to human Galphao; AID 1423; multiplexed bead flow cytometry; actives lie on both sides; hit rate 0.34% among 220,000; P09471; response (percent of control binding), % at 10 µM; in the data active means response below about 60% or above about 140%; inactive means in between;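 further: Galphao activated as the GDP aluminium fluoride complex binding bead-coupled RGS8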
Target sequence (P09471 whole entry, looked up): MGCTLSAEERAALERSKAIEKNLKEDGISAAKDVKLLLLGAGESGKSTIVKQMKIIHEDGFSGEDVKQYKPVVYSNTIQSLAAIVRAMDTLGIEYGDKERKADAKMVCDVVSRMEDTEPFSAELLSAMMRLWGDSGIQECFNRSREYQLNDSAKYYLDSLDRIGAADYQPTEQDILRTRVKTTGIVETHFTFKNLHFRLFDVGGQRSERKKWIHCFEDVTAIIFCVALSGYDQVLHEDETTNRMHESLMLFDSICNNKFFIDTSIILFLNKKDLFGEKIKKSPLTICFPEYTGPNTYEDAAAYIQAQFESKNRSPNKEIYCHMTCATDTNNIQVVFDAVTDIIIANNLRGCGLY
RGS4-Gao reg: modulates binding of RGS4 to human Galphao; P09471; Multiplexed bead flow cytometry; actives lie on both sides; binding response (% of control), % at 10 µM; hit rate 0.33% among 220,000; AID 1415; in the data active means binding response below about 49% or above about 150%; inactive means in between;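 further: fluorescent Galphao activated with aluminum fluoride binding bead-coupled RGS4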
Avidin bead fluor: compound fluoresces at 488/530 nm on avidin beads; fluorescence (KMESF) at 10 µM; hit rate 0.38% among 220,000; compound fluorescence 488/530 nm, flow cytometry; stronger effect = higher value; AID 1775; in the data active means fluorescence above about 47
RGS7-Gao: modulates binding of RGS7 to human Galphao. P09471. binding response (% of control), % at 10 µM. Multiplexed bead flow cytometry; actives lie on both sides. hit rate 0.35% among 220,000. AID 1439; in the data active means binding response below about 49% or above about 150%; inconclusive means no clear call, values can overlap the other calls; inactive means in between;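 further: fluorescent Galphao held in activated GDP-AlF4 state binding bead-coupled RGS7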
RGS4-Gao HTS: RGS4-Galphao interaction regulator (human). RGS4–Galpha-o binding response, % at 10 µM. hit rate 99% among 1,600. AID 1504. shares compounds with RGS16-Gao HTS. multiplexed bead flow cytometry, RGS–Galpha-o binding;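 further: fluorescently labeled Galpha-o bound to GDP with aluminium fluoride binding biotinylated RGS beads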
Target sequence (P09471 whole entry, looked up): as above
Target sequence (P49798 whole entry, looked up): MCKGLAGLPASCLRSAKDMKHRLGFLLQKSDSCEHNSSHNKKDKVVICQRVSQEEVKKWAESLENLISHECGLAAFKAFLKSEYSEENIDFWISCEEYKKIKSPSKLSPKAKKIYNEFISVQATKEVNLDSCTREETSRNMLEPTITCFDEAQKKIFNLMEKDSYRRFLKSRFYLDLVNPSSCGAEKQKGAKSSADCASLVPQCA
Avidin counter: counter-screen: compounds disrupting biotin binding to avidin beads; shares compounds with RGS16-Gao HTS; streptavidin beads, fluorescein-biotin binding, flow cytometry; 1,700 tested, under 10 active; inhibition, % at 10 µM;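 active means inhibition above 50%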;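 further: median green fluorescence of gated singlet beads compared with DMSO control wells; 0% = DMSO wells and 100% = complete loss of bead fluorescence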
RGS8-Gao confirm: confirmation of regulators of human RGS8-Galphao interaction; shares compounds with RGS16-Gao HTS; bead-based flow cytometry RGS8-Galphao binding, fluorescence; actives lie on both sides; binding response (% of control), % at 10 µM; hit rate 3% among 1,700; AID 1836; in the data active means binding response below about 72% or above about 130%; inactive means in between;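 further: Galphao activated as GDP AlF4 complex before binding bead RGS8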
RGS7-Gao confirm: confirmation of regulators of human RGS7-Galphao interaction. hit rate 7.8% among 1,700. shares compounds with RGS16-Gao HTS. response (percent of control binding), % at 10 µM. AID 1837. bead-based flow cytometry RGS7-Galphao binding; actives lie on both sides; in the data active means response below about 75% or above about 130%; inactive means in between;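 further: fluorescent Galphao activated with GDP and aluminum fluoride binding bead-coupled RGS7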
RGS16-Gao conf: confirmation of regulators of human RGS16-Galphao interaction; shares compounds with RGS16-Gao HTS; bead-based flow cytometry, RGS16-Galphao binding; actives lie on both sides; response (% of control binding), % at 10 µM; hit rate 4% among 1,700; in the data active means response below about 74% or above about 130%; inactive means in between;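 further: Galphao activated as the GDP aluminium fluoride complex binding bead-coupled RGS16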
RGS4-Gao confirm: RGS4-Galphao interaction regulation, single point confirmation; shares compounds with RGS16-Gao HTS; AID 1840; hit rate 4% among 1,700; RGS4-Galphao binding, multiplexed bead flow cytometry; actives lie on both sides; binding response (% of control), % at 10 µM; in the data active means binding response below about 74% or above about 130%; inactive means in between
RGS19-Gao conf: confirmation of regulators of human RGS19-Galphao interaction. shares compounds with RGS16-Gao HTS. bead-based flow cytometry RGS19-Galphao binding; actives lie on both sides. response (percent of control binding), % at 10 µM. hit rate 5% among 1,700. AID 1841; in the data active means response below about 50% or above about 160%; inactive means in between;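 further: 100% = no compound control and 0% = blank background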
Starred values were filed as active, the others as inactive; u = inconclusive; x = no result shown; [ ] = dose if it differs, or a comment. Shown are actives, neighbours in structure and some others; about 1.2% of the full set was active somewhere. Unless noted, how the calls were made is not given here.

SMILES	RGS16-Gao HTS	GSH bead fluor	RGS8-Gao reg	RGS4-Gao reg	Avidin bead fluor	RGS7-Gao	RGS4-Gao HTS	Avidin counter	RGS8-Gao confirm	RGS7-Gao confirm	RGS16-Gao conf	RGS4-Gao confirm	RGS19-Gao conf
COc1ccc(Nc2ccc(S(=O)(=O)N3CCCCCC3)cc2[N+](=O)[O-])cc1	106.7	9	102.7	104.5	7	x	x	2.5	90.1	88.0	88.8	91.4	78.0
CCn1c(SCC(=O)Nc2nc3ccc(C)cc3s2)nc2c(c1=O)SC(C)C2 (stereo unspecified)	109.4	24	101.3	111.9	117*	157.6*[activator]	111.9*	x	x	x	x	x	x
C#CCOC(=O)C(NC(=O)c1ccccc1)=C(C)C	-38.4*	40	82.7	77.8	0	89.7	77.8*	1.0	102.6	102.4	102.5	101.8	101.1
CCOc1ccccc1NS(=O)(=O)N(C)C	-852.6	15	64.7	11.0*	6	61.5	x	-0.8	99.9	96.1	97.8	94.2	102.4
Cc1nnc(Nc2ccc3c(c2)ncn3C)c2ccccc12	219.7	25	146.5*[activator]	114.9	13	113.6	114.9*	1.2	108.1	107.2	106.1	104.1	107.0
O=[N+]([O-])c1ccc2c(c1)N([O-])C1(CCCCC1)[N+]2=O	32.2	x	35.0*	90.5	4	u	90.5*	x	x	x	x	x	x
O=C(CCc1ccccc1)NNC(=O)c1ccc(NC(=O)c2ccccc2)cc1	2.7*	10	76.8	82.0	4	85.1	82.0*	-2.0	99.1	91.3	96.5	94.0	92.4
CC(C)c1onc(C(=O)N(C)Cc2ccccc2)c1[N+](=O)[O-]	24.5*	10	74.4	89.2	2	86.8	89.2*	3.6	107.4	104.9	112.6	104.7	110.8
COc1ccc(C(=O)Nc2ccccc2C(=O)N(Cc2ccco2)C(C(N)=O)C(C)C)cc1 (stereo unspecified)	332.5	12	144.0*[activator]	225.5*[activator]	104*	140.2	x	0.7	95.8	78.5	92.3	82.9	104.4
O=C(/C=C/c1ccccc1)NNC(=O)C1CC1	x	41	x	x	x	x	x	0.3	95.2	98.3	93.0	94.1	107.5
O=C(Cc1ccccc1)N/N=C/c1cccs1	102.4	25	103.2	104.4	4	106.2	x	x	x	x	x	x	x
COc1ccc(S(=O)(=O)N2CCN(CCC(=O)Nc3ccccc3F)CC2)cc1	x	34	x	x	x	x	x	2.4	99.4	95.3	97.2	97.6	105.6
Fc1ccc(Cn2nnnc2C(c2ccc(Cl)cc2)N2CCSCC2)cc1 (stereo unspecified)	84.8	39	95.6	88.5	6	100.2	x	x	x	x	x	x	x
CCCC(=O)Nc1nc2c(C)c(Cl)ccc2s1	95.8	x	97.4	94.5	6	u	x	x	x	x	x	x	x
Cn1c(=O)c2c(nc(NCCO)n2CCc2ccccc2)n(C)c1=O	69.2	15	91.5	90.1	3	94.1	x	x	x	x	x	x	x
COc1cccc(/C=N/NC(=O)c2ccccc2)c1OS(=O)(=O)c1ccccc1	25.0*	7	75.0	91.0	9	89.0	91.0*	-1.2	101.4	100.5	96.8	100.2	100.1
Cc1ccccc1-n1c(-c2ccncc2)n[nH]c1=S	18.2*	11	64.1	91.1	13	88.2	91.1*	0.2	106.5	111.2	106.9	109.6	100.6
O=C(CNS(=O)(=O)c1c(Cl)cccc1Cl)OCC(=O)N1CCN(c2ccccc2)CC1	111.5	8	103.6	100.9	13	99.4	x	x	x	x	x	x	x
Cc1nnc(NC(=O)CSc2nnc(CCc3nc4ccccc4[nH]3)n2C)s1	102.3	5	103.6	102.9	8	97.2	x	x	x	x	x	x	x
CCc1ccc(CN2CCCC(CCC(=O)N3CCN(c4ccccn4)CC3)C2)o1 (stereo unspecified)	122.1	x	108.9	124.4	4	u	x	x	x	x	x	x	x
CC(C)N1CCC(=NNC(=O)c2ccc(Br)o2)CC1	92.1	34	97.8	96.9	8	97.3	x	x	x	x	x	x	x
OCCN1CCN(c2cc(C(F)(F)F)nc3c(F)cccc23)CC1	-6.6*	x	10.8*	-9.0*	-1	u	x	-0.5	101.8	99.5	103.1	99.8	107.1
CCOC(=O)c1ccc[n+](C(C)C(=O)c2ccc(-c3ccccc3)cc2)c1 (stereo unspecified)	100.8	10	98.9	98.4	3	98.7	x	x	x	x	x	x	x
CSCCC(NS(=O)(=O)c1ccc(F)cc1)C(=O)NCc1ccc(S(N)(=O)=O)cc1 (stereo unspecified)	104.4	x	100.1	99.6	x	u	x	x	x	x	x	x	x
O=C(COc1ccccc1)NC1CCCc2ccccc21 (stereo unspecified)	98.9	6	99.8	95.1	13	99.3	x	x	x	x	x	x	x
SMILES	RGS16-Gao HTS	GSH bead fluor	RGS8-Gao reg	RGS4-Gao reg	Avidin bead fluor	RGS7-Gao	RGS4-Gao HTS	Avidin counter	RGS8-Gao confirm	RGS7-Gao confirm	RGS16-Gao conf	RGS4-Gao confirm	RGS19-Gao conf
CCOC(=O)CC(=O)CSCC(=O)Nc1ccc(C)cc1	35.7	19	57.3*	47.3*	4	42.8*	x	-0.3	105.3	106.7	104.6	106.5	102.5
Cc1cc(OCC(=O)Nc2ccccc2F)nc(C(C)C)n1	101.5	39	100.2	99.2	11	101.6	x	x	x	x	x	x	x
Cc1nc2ccccc2n(CC(=O)Nc2cc(Cl)cc(Cl)c2)c1=O	101.3	8	98.6	97.8	20	97.4	x	x	x	x	x	x	x
Oc1ccccc1Nc1nc(NCC2CCCO2)c2ccccc2n1 (stereo unspecified)	89.5	21	98.7	95.6	3	41.0*	95.6*	1.7	100.4	104.5	103.1	101.1	104.3
CC(CCC(=O)O)C1CC[C@@]2(C)C3C(=O)CC4C(C)(C)C(O)CC[C@]4(C)C3C(=O)C[C@]12C (stereo partly specified)	99.7	x	56.8*	88.8	5	u	88.8*	-0.9	100.0	96.7	100.3	98.7	90.2
O=C(Nc1c(C(=O)O)[nH]c2ccc(F)cc12)c1cccc(C(F)(F)F)c1	105.3	x	104.4	108.7	2	u	x	x	x	x	x	x	x
CC(C)CNS(=O)(=O)c1ccc(CCC(=O)N2CCC(C(N)=O)CC2)cc1	96.9	17	96.2	95.3	6	96.5	x	x	x	x	x	x	x
c1ccc(Nc2c3c(nc4ncnn24)CCC3)cc1	x	46	x	x	x	x	x	0.1	94.7	55.8*	76.2	72.0*	62.0

Bioassay records deposited in PubChem by NMMLSC.
